Results on 32 molecules are retold here after PubChem BioAssay AID1578 (Sanford-Burnham Center for Chemical Genomics, 2009).

About 3,000 (1%) of roughly 290,000 compounds were called active. Many of the other results were omitted from the sample, so actives are more common in it than they were. Unmarked numbers belong to inactive results. Cut-off read from the data, not from the text of the source: active = inhibition mostly above about 36% (no sharp cut-off); inactive = mostly below about 34%.

The experiment is described as follows: inhibition of NOD1-driven NF-kB reporter – cell-based, luminescence, uHTS, primary screen (AID 1578).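 Note: HEK-293T reporter cells stimulated with the NOD1 agonist gamma-tri-DAP.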 The following applies: NOD1-driven NF-kB luciferase reporter cells, at 4 µM, active compounds read high.
On to `O=C(O)c1cc(N/N=C/c2ccc3c(c2)OCO3)ccc1Cl`, for which the inhibition is -59.6%.

For the molecule `CCNC(=S)Nc1ccc(N(c2ccccc2)C(C)C)cc1`, the inhibition is -9.8%.

`CN(C)N(Cc1ccccc1)C(=O)C(O)(c1ccccc1)c1ccccc1`: the inhibition was 63.1% (active).

On to `O=C(N/N=C/c1cc([N+](=O)[O-])c(N2CCOCC2)cc1N1CCOCC1)c1cccnc1`, for which the inhibition is -24.1%.

Regarding `O=C(O)c1nc(N2CCCC2)ncc1Cl`, the inhibition was 0.1%.

In the case of `NS(=O)(=O)c1ccc(CNC(=O)CSc2ccccc2)cc1`, the inhibition is -19.9%.

For `Cc1cc(C(=O)CC#N)c(C)n1-c1c(C)n(C)n(-c2ccccc2)c1=O`, the inhibition was -19.8%.

In the case of `O=C(O)c1ccc2c(c1)ncn2C1CCCCC1`, the inhibition was -10.3%.

`COc1ccc(OC)c(S(=O)(=O)Nc2ccc(OCC(=O)O)cc2)c1`: the inhibition was 2.7%.

For the molecule `CCOC(=O)C1CCN(C(=O)CCc2c(C)nc3ncnn3c2C)CC1`, the inhibition is 2.5%.

Turning to `Cc1ccc(N2CN=c3s/c(=C\c4cccnc4)c(=O)n3C2)cc1`, the inhibition was 84.1% (active).

With `Cc1cccc(-n2ncc3c(N(C)C4CCCCC4)ncnc32)c1`, the inhibition is 27.6%.

As for `Cc1n(Cc2ccccc2)c2ccccc2[n+]1Cc1ccccc1`, the inhibition is 19.4%.

On to `O=C(Nc1ccc(Cl)cc1)c1sccc1-n1cccc1`, for which the inhibition was -13%.

Consider `O=C(CCc1ccccc1O)N/N=C/c1ccc(Sc2cccc3cccnc23)o1`, for which the inhibition is 89.3% (active).

On to `CC(=O)N[C@@H](C)C(=O)N1CCN(S(=O)(=O)c2ccc(Cl)cc2)CC1`, for which the inhibition is -26%.

`CC(=O)c1ccccc1N(C(=O)c1ccco1)C(C(=O)NC1CCCC1)c1ccc(C)cc1` (configuration not stated): the inhibition was -11.2%.

As to `COc1ccccc1-c1cc(C(=O)Nc2ccccc2SC)no1`, the inhibition is -10%.

Turning to `O=C(Nc1ccc(N2CCOCC2)cc1)c1cnccn1`, the inhibition was 52.9% (active).

Take `CN1CCN(CC(=O)Nc2nnc(-c3cccs3)s2)CC1`: the inhibition was -26.2%.

As to `C=CCn1c(C)cc(C2=NNC(=NCC)SC2)c1C`, the inhibition was 103% (active).

For the molecule `CCOc1ncccc1C(=O)Nc1cccc(-c2nnc3n2CCCCC3)c1`, the inhibition was -22.1%.

Turning to `Cc1cccc2c1CC(C)(C)N=C2C1=C(O)CCCC1=O`, the inhibition is -19.9%.

On to `CCOC(=O)CNC(=O)CSc1nnc(NC(=O)c2ccc(C)cc2)s1`, for which the inhibition was 44.8% (active).

For the molecule `O=C(Nc1ccc(Cl)cc1)Nc1cc([N+](=O)[O-])ccc1F`, the inhibition was 30.3%.

Turning to `O=C(NC(=S)Nc1ccc2[nH]c(=O)[nH]c2c1)c1ccccc1Cl`, the inhibition is -31.2%.

For the molecule `Nc1c(C(=O)c2ccccc2)sc(Nc2ccccc2)c1S(=O)(=O)c1ccccc1`, the inhibition was 52.2% (active).

For `Cc1ccc(-c2nnn(Cc3nc(N)nc(N4CCOCC4)n3)n2)cc1`, the inhibition is 5.1%.

As for `COC(=O)CS(=O)(=O)c1cc(Br)cc2c1N(C(C)=O)CC2`, the inhibition was -37.1%.

For the molecule `O=C(COC(=O)C12CC3CC(CC(C3)C1)C2)Nc1ccccc1F`, the inhibition was -23.3%.

As for `CC(C)C(=O)Nc1ccc(Cl)cc1-c1nc2ccccc2[nH]c1=O`, the inhibition is 34.6%.

Take `O=C(Cc1ccccc1F)Nc1nc(-c2cccnc2)cs1`: the inhibition was -9.2%.
